The list is not random: actives were taken first. Their share in the collection is about 4.2%.
ssDAF-12 act: activates DAF-12 receptor from parasite S. stercoralis | HEK293 ssDAF-12/GRIP1 lit1-tk-luc reporter, luminescence; % of 3 µM dafachronic acid response | activation, % at 6.8 µM | hit rate 1% among 370,000;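 active = activation above the mean over all tested compounds plus 3 SD, cut at about 0.9% in these data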;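 also: 0% = DMSO-only wells and 100% = 3 µM delta7-dafachronic acid wells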
hcDAF-12 act: activators of H. contortus DAF-12 nuclear receptor; HEK293 hcDAF-12 lit1-tk-luc reporter, luminescence; 0% DMSO, 100% Δ7-dafachronic acid; activation, % at 6.8 µM; hit rate 1.4% among 370,000; AID 652067;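 active = activation above the mean of all tested compounds plus 3 SD, cut at about 5.5% in these data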;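 also: 100% = response to 3 µM Δ7-dafachronic acid high control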
esBAF inh: inhibitors of esBAF chromatin remodeling in mouse ES cells; hit rate 2% among 350,000; reporter increase, % at 12.5 µM; Bmi1-luciferase knock-in reporter, 24 h; 100% = twice the neutral-well signal; in the data active = activation above about 40%; inconclusive = no clear call, values can overlap the other calls;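 also: 0% = median of the plate's neutral control wells and 100% = double that signal; a rise in the Bmi1 reporter signal indicates esBAF inhibition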
hgDAF-12 ag: agonists of H. glycines DAF-12 nuclear receptor. AID 687014. activation, % at 6.8 µM. HEK293 GAL4-hgDAF12 UAS-luciferase reporter, agonist luminescence; normalized to butyrate control. hit rate 1.8% among 370,000;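 active = activation above a cutoff set at the mean of all screened compounds plus 3 SD, cut at about 10% in these data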;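 also: 0% = DMSO wells and 100% = sodium butyrate wells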
DAX1 inh: DAX1 (NR0B1) inhibition, primary screen; HEK293T StAR-luciferase reporter, SF-1/DAX-1 repression relief; inhibition, % at 6.8 µM; hit rate 1.1% among 370,000; AID 652010;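 active = inhibition above the mean over all tested compounds plus 3 SD, cut at about 3.6% in these data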;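 also: 0% = DAX-1 cells with DMSO and 100% = cells lacking DAX-1 with DMSO; higher inhibition means more luminescence from relief of DAX-1 repression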
Wnt act: Wnt/beta-catenin pathway activation | activation, % at 9.35 µM | hit rate 1.2% among 300,000 | Wnt/beta-catenin reporter cell assay, activator, plate reader; in the data active = activation above about 30%, passing the limit was not always enough; inconclusive = no clear call, values can overlap the other calls;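 also: 0% = neutral control wells and 100% = positive control wells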
Numbers without * were called inactive; u = inconclusive; x = no result shown; ! = not active in a repeat.

SMILES	ssDAF-12 act	hcDAF-12 act	esBAF inh	hgDAF-12 ag	DAX1 inh	Wnt act
c1ccc(CNc2ncnc3c2oc2ccccc23)nc1	-1.1	1.3	65.3*	0.4	0.7	56.4*
CCOC(=O)c1c(O)c(Cl)c(C)[nH]c1=O	-0.3	-0.6	-5.7	11.8*	0.2	0.6
COc1ccc(C(=O)Nc2nc3ccccc3[nH]2)cc1S(=O)(=O)N1CCCC1	-1.5	-1.5	45.2*	-1.2	-0.5	4.7
O=C(/C=C/c1ccc(OC2CSC2)cc1)c1ccccc1	-0.3	0.8	u	0.1	0.5	38.5*
COc1ccc(S(=O)(=O)N(C)C[C@@H]2Oc3ccc(NC(=O)CCCN(C)C)cc3C(=O)N([C@@H](C)CO)C[C@H]2C)cc1	x	x	2.0	x	x	x
Cc1cc(NC(=O)c2ccccc2)cc(NC(=O)c2ccccc2)c1C	0.9	3.9	-5.7	0.8	-0.1	-1.1
CN1CCN(C(=S)c2ccc(-c3cccc(Cl)c3Cl)o2)CC1	0.1	3.9	x	12.0*	3.3	11.9
CC(C)NC(=O)N[C@H]1C=C[C@@H](CC(=O)NCc2ccc(Oc3ccccc3)cc2)O[C@@H]1CO	x	x	6.3	x	x	x
O=c1cc(-c2ccsc2)oc2ccc(-c3ccc4cc[nH]c4c3)cc12	-1.1	1.2	59.4*	5.0	-0.3	23.5
O=C(N[C@H]1CC[C@H](CC(=O)N2CCOCC2)O[C@@H]1CO)c1ccc2c(c1)OCO2	x	x	-3.9	x	x	x
CC(=O)N1N=C(c2ccc(C)cc2)CC1c1ccc2c(c1)OCO2 (stereo not given)	-0.4	6.1*	100.2*	9.4	1.4	u
Cc1ccc(NCc2ccc(O)c3ncccc23)cc1C	1.9*	-1.5	2.1	-2.4	-0.1	-2.2
CCn1cnc2cc(NCc3nc4ccccc4n3Cc3ccccc3)ccc21	-1.9	-0.7	-10.4	-2.2	0.2	x
COC(=O)c1c(-c2ccccc2)c[nH]c1C	-0.5	-1.1	51.4*	-1.1	0.3	24.1
COc1ccc(C(=O)CSc2ccccc2C(=O)O)cc1	-1.1	4.5	x	4.4	1.5	43.5*
Oc1ccc(-c2csc(Nc3ccccn3)n2)cc1O	0.5	5.2	0.6	6.2	1.3	7.6
C[C@H]1CCC(=O)N(CCSc2ccc(Br)cc2)CC1	-0.7	0.1	53.3*	7.0	0.3	28.3
O=C(COc1cccc(Cl)c1Cl)Nc1ccc2c(c1)CCC2	-1.2	-0.3	x	-0.9	-1.0	8.1
COc1ccc(Br)cc1/C=N/NC(=O)c1ccc(COc2ccc3c(c2)CCC3)o1	-0.9	0.8	55.8*	2.3	-0.2	-1.6
COc1ccccc1-c1cnc2c(Nc3cccc(OC(F)(F)C(F)F)c3)nccn12	-2.0	-3.5	13.6	0.3	-0.7	-0.9
Nc1ccc(-c2cnc(-c3ccc(N)cc3)nc2)cc1	0.6	4.5	-58.3	10.5*	1.8	x
C[C@@H]1CCCCO[C@@H](CN(C)S(=O)(=O)c2cccs2)[C@@H](C)CN([C@H](C)CO)C(=O)c2cc(NC(=O)Nc3cccc4ccccc34)ccc2O1	x	x	2.6	x	x	x
C(=N\Nc1nccc(-c2cccnc2)n1)/c1ccccc1	-1.0	2.1	x	7.4	1.0	48.7*
Cc1cc(=O)[nH]c(SCC(=O)Nc2ccc3c(c2)OCCO3)n1	-1.1	-1.1	x	-0.7	-0.5	-0.5
C[C@@H]1CN([C@H](C)CO)C(=O)c2cc(Br)cnc2O[C@H]1CN(C)S(=O)(=O)c1ccccc1	x	x	-3.8	x	x	x
SMILES	ssDAF-12 act	hcDAF-12 act	esBAF inh	hgDAF-12 ag	DAX1 inh	Wnt act
Nc1nnc(CC(=O)N/N=C/c2cccc(OCCOc3ccccc3)c2)s1	-1.0	3.0	x	4.3	1.5	x
COc1cccc(OC)c1C(=O)Nc1nc(COc2ccccc2)cs1	-1.3	-1.1	x	-1.8	0.2	-0.4
C(=N\N1CCN(c2ccccn2)CC1)/c1ccccn1	1.1*	2.7	u	6.0	1.6	0.5
Fc1cccc2sc(Nc3nnc(-c4ccco4)o3)nc12	0.1	4.0	13.7	12.7*	1.8	38.3*
CC1CCC(NC(=O)CNC(=O)c2cccs2)CC1 (stereo not given)	-0.1	3.5	23.5	7.5	4.4*	10.6
COc1ccc(NC(=O)N2CCc3ccccc3C2)c(OC)c1	-0.1	2.1	54.1*	7.1	2.6	10.6
CNC(=S)N/N=C/c1ccc2c(c1)OCCO2	-0.9	-0.4	21.6	5.0	0.5	19.7
CCN(CC)c1ccc(NC(=O)Nc2ccc(C(C)=O)cc2)cc1	-1.2	0.7	0.8	2.4	-1.4	x
COCc1cn(CC[C@H]2CC[C@H](NC(=O)Nc3ccc(C(F)(F)F)cc3)[C@@H](CO)O2)nn1	x	x	-0.2	x	x	x
C[C@H]1CCCCO[C@H](CN(C)C(=O)CCC(F)(F)F)[C@@H](C)CN([C@@H](C)CO)C(=O)c2cc(NS(=O)(=O)c3ccc(F)cc3)ccc2O1	x	x	-5.1	x	x	x
CC(C(=O)Nc1sc2c(c1C#N)CCCCC2)N1C(=O)c2ccccc2C1=O (stereo not given)	1.1*	3.8	-0.2	3.2	0.2	-0.7
O=C(CCNC(=O)c1ccccc1Cl)N/N=C\c1ccc(O)cc1	-0.8	-0.1	x	0.2	0.9	0.7
CN(C)c1ccc(/C=N/NC(=O)c2ccccn2)cc1	1.3*	5.4	-59.3	12.5*	2.7	4.0
COc1ccc(CN(C)C[C@@H]2Oc3ccc(NS(=O)(=O)c4cn(C)cn4)cc3CC(=O)N([C@@H](C)CO)C[C@H]2C)cc1	x	x	-1.7	x	x	x
c1ccc(-c2ccc3sccc3n2)cc1	-0.7	2.5	x	5.0	1.5	48.0*
c1ccc(COc2ccc3nocc3c2)cc1	-0.7	4.1	103.9*	10.7*	0.7	32.4*
N#CCSc1nnc(-c2ccc3c(c2)OCO3)o1	-1.1	-1.8	-1.3	0.2	1.4	0.4
CCOC(=O)c1sc(-c2ccc(OC)cc2)cc1N	-0.2	4.1	76.2*	12.1*	1.6	x
O=C(N[C@@H]1CC[C@H](CCNS(=O)(=O)c2ccc(F)cc2)O[C@H]1CO)c1cnccn1	x	x	4.7	x	x	x
CCOC(=O)c1cnc2cc(-c3ccc(Cl)cc3)nn2c1N	-0.8	3.2	67.5*	8.5	1.0	21.0
CC1CCCN(c2ccc(C(=O)NCC3CCCO3)cn2)C1 (stereo not given)	-1.2	1.6	50.4*	8.8	0.8	8.3
COc1ccc(CN(C)C[C@H]2Oc3c(NC(=O)Nc4ccc(C(F)(F)F)cc4)cccc3C(=O)N([C@H](C)CO)C[C@@H]2C)cc1	x	x	2.2	x	x	x
COc1ccc(-c2nnc(SCC(=O)Nc3ccc(Oc4ccccc4)cc3)n2Cc2ccco2)cc1	-1.2	0.1	x	0.9	-2.4	x
CC(C)(C)C(=O)Nc1nc(-c2ccccc2)ns1	-0.5	3.6	48.6*	6.3	2.7	x
COCC(=O)Nc1ccc2c(c1)[C@H]1C[C@H](CC(=O)NCc3ccc(Cl)cc3)O[C@@H](CO)[C@H]1O2	x	x	-8.9	x	x	x
O=C(N/N=C/c1cccs1)c1n[nH]c2c1CCCC2	-0.4	5.9*	x	8.9	0.0	-10.0
Cc1noc(C)c1S(=O)(=O)Nc1ccc2c(c1)C(=O)N([C@@H](C)CO)C[C@@H](C)[C@@H](CN(C)S(=O)(=O)c1c(C)noc1C)O2	x	x	-6.0	x	x	x
CCc1nc(NCc2ccccn2)c2oc3ccccc3c2n1	-2.1	-4.0	-20.5	-3.0	-1.9	x

Bioassay records (PubChem)
